Experimental data as given in the antibiotic and cytotoxicity screens of Wong et al. (2023).
Hit rate of the full screen: of about 39,000 compounds, about 3,300 (8.5%) were called active. What follows is part of a selection rich in actives, with near analogues and random picks from the rest.

System: HepG2
Assay: cytotoxicity call (relative viability < 0.9)
Details: 10 µM

| Structure (SMILES) | cytotoxicity call |
| --- | --- |
| O=S(=O)([O-])NC1CCCCC1.[Na+] | inactive |
| Cc1ccc(S(=O)(=O)N(C)C[C@@H]2Oc3ccc(NS(C)(=O)=O)cc3C(=O)N([C@H](C)CO)C[C@@H]2C)cc1 | inactive |
| C[C@H]1CN([C@@H](C)CO)C(=O)c2cc(NC(=O)C3CC3)ccc2O[C@H]1CN(C)S(=O)(=O)c1cn(C)cn1 | inactive |
| CC=C(C)C(=O)O[C@H]1[C@H](OC(C)=O)[C@]2(CO)[C@H](O)C[C@]3(C)C(=CC[C@@H]4[C@@]5(C)CC[C@H](O[C@@H]6O[C@H](C(=O)O)[C@@H](O[C@@H]7O[C@H](CO)[C@@H](O)[C@H](O)[C@H]7O)[C@H](O)[C@H]6O[C@@H]6O[C@H](CO)[C@@H](O)[C@H](O)[C@H]6O)[C@](C)(CO)[C@@H]5CC[C@]43C)[C@@H]2CC1(C)C | active |
| C/C=C(/C)C(=O)O[C@H]1[C@@H](OC(C)=O)[C@@]2(CO)[C@@H](O)C[C@@]3(C)C(=CC[C@H]4[C@@]5(C)CC[C@@H](O[C@H]6O[C@H](C(=O)O)[C@@H](O[C@H]7O[C@@H](CO)[C@@H](O)[C@@H](O)[C@@H]7O)[C@@H](O)[C@@H]6O[C@H]6O[C@@H](CO)[C@@H](O)[C@@H](O)[C@@H]6O)[C@@](C)(CO)[C@@H]5CC[C@]43C)[C@@H]2CC1(C)C | active |
| C[C@@H]1CCCCO[C@@H](CN(C)C(=O)Nc2cccc3ccccc23)[C@H](C)CN([C@@H](C)CO)C(=O)c2cc(NC(=O)Cc3ccccc3)ccc2O1 | inactive |
| Cc1ccc(S(=O)(=O)N(C)C[C@@H]2Oc3ccc(NC(=O)Nc4ccc(C(F)(F)F)cc4)cc3C(=O)N([C@@H](C)CO)C[C@@H]2C)cc1 | inactive |
| O=C(O[C@@H]1O[C@H]2COC(=O)c3cc(O)c(O)c(O)c3-c3c(cc(O)c(O)c3O)C(=O)O[C@@H]([C@H]1O)[C@@H]2OC(=O)c1cc(O)c(O)c(O)c1-c1c(C(=O)O)cc(O)c(O)c1O)c1cc(O)c(O)c(O)c1 | active |
| C[C@@H]1CN([C@@H](C)CO)S(=O)(=O)c2ccc(-c3cncnc3)cc2O[C@@H]1CN(C)C(=O)Cc1ccncc1 | inactive |
| CC1(C)CC(NC(=O)c2ccc(Cl)c(S(=O)(=O)N(Cc3ccccc3)c3ccccc3)c2)CC(C)(C)N1 | active |
| O=C(O)CN(CCc1ccccc1)CC(=O)O | inactive |
| O=C(Cc1ccccc1)Nc1ccccc1Sc1ccccc1 | inactive |
| C[C@H]1CN([C@@H](C)CO)C(=O)c2cc(C#CCN(C)C)cnc2O[C@H]1CN(C)C(=O)c1ccc2c(c1)OCO2 | inactive |
| COc1ccc(COC[C@]23N=C4SCCCN4[C@H](c4ccccc4O2)[C@H]3CO[Si](C)(C)C(C)(C)C)cc1 | active |
| OC[C@H]1O[C@@H](O)[C@H](O)[C@@H](O)[C@H]1O | inactive |
| COCCOC(=O)N1C(=O)[C@@]2(c3cc(C#CC4(O)CCCCCC4)ccc31)[C@H](c1ccc(OCCO)cc1)N1[C@H](c3ccccc3)[C@H](c3ccccc3)OC(=O)[C@H]1[C@@H]2C(=O)N1CCN(c2ncccn2)CC1 | inactive |
| CC(=O)O[C@H]1CC(C)(C)C[C@H]2[C@]13CO[C@@]21CC[C@@H]2[C@@]4(C)CC[C@H](O[C@@H]5O[C@H](C(=O)O)[C@@H](O)[C@H](O[C@@H]6O[C@H](CO)[C@H](O)[C@H](O)[C@H]6O[C@@H]6O[C@@H](C)[C@H](O)[C@@H](O)[C@H]6O)[C@H]5O[C@@H]5O[C@H](CO)[C@@H](O)[C@H](O)[C@H]5O)C(C)(C)[C@@H]4CC[C@@]2(C)[C@]1(C)C[C@H]3O | active |
| C[C@@H]1CCCCO[C@@H](CN(C)S(=O)(=O)c2ccc(F)cc2)[C@H](C)CN([C@H](C)CO)C(=O)c2cc(NC(=O)CCC(F)(F)F)ccc2O1 | inactive |
| COc1ccc(NC(=O)Nc2ccc3c(c2)C(=O)N([C@H](C)CO)C[C@@H](C)[C@@H](CN(C)Cc2ccc(C(F)(F)F)cc2)OCCCC[C@H](C)O3)cc1 | inactive |
| COCCNC(=O)C[C@H]1C[C@@H]2c3cc(NS(C)(=O)=O)ccc3O[C@@H]2[C@@H](CO)O1 | inactive |
| C[C@H](CO)N1C[C@H](C)[C@H](CN(C)C(=O)Nc2ccc(C(F)(F)F)cc2)Oc2c(NC(=O)c3nc4ccccc4s3)cccc2C1=O | inactive |
| O=C1CCC(=O)N1c1nccs1 | active |
| COCCNC(=O)[C@H]1[C@H](CO)[C@H]2Cn3c(cccc3=O)[C@@H]1N2S(=O)(=O)c1ccccc1C | inactive |

| Structure (SMILES) | cytotoxicity call |
| --- | --- |
| C=C(CO)C(=O)O[C@@H]1[C@H]2C(=C)C(=O)O[C@@H]2[C@H]2O[C@]2(C)CC/C=C(/C(=O)OC)[C@H]1OC(C)=O | active |
| COc1ccc(S(=O)(=O)N(C)C[C@@H]2OCCCC[C@@H](C)Oc3ccc(NC(=O)c4ccccc4)cc3C(=O)N([C@H](C)CO)C[C@@H]2C)cc1 | inactive |
| O=C1N[C@@H](CC(=O)N2CCN(CCc3ccncc3)CC2)C(=O)Nc2ccccc21 | inactive |
| C[C@@H]1CCCCO[C@H](CN(C)C(=O)NC2CCCCC2)[C@@H](C)CN([C@@H](C)CO)C(=O)c2cc(NC(=O)c3ccncc3)ccc2O1 | inactive |
| C[C@@H]1CN([C@H](C)CO)S(=O)(=O)c2ccc(C#Cc3cccnc3)cc2O[C@H]1CN(C)CC1CCCC1 | inactive |
| CN(C)CC(=O)N[C@H]1CC[C@@H](CCNC(=O)C2CCC2)O[C@H]1CO | inactive |
| COc1ccc(NC(=O)N(C)C[C@@H]2OCCCC[C@H](C)Oc3ccc(NC(=O)Nc4ccccc4)cc3C(=O)N([C@@H](C)CO)C[C@@H]2C)cc1 | inactive |
| COc1ccc(NC(=O)Nc2ccc3c(c2)CC(=O)N([C@H](C)CO)C[C@@H](C)[C@H](CN(C)Cc2ccc(-c4ccccc4)cc2)O3)cc1 | inactive |
| Cc1ccc(S(=O)(=O)Nc2ccc3c(c2)C(=O)N([C@@H](C)CO)C[C@@H](C)[C@H](CN(C)S(=O)(=O)c2cn(C)cn2)O3)cc1 | inactive |
| CO[C@H]1C[C@@H](C[C@@H](C)[C@H]2CC(=O)[C@@H](C)/C=C(\C)[C@@H](O)[C@@H](OC)C(=O)[C@@H](C)C[C@@H](C)/C=C/C=C/C=C(\C)[C@H](OC)C[C@H]3CC[C@@H](C)[C@@](O)(O3)C(=O)C(=O)N3CCCC[C@@H]3C(=O)O2)CC[C@@H]1OC(=O)C(C)(CO)CO | inactive |
| C[C@H]1CC[C@@H]2C(C(=O)O[C@H]3[C@H]4O[C@@]4(C)[C@H]4[C@@H](O[C@H]5O[C@@H](CO)[C@@H](O)[C@@H](O)[C@@H]5O)OC=C[C@@]34O)=CO[C@H](O[C@H]3O[C@@H](CO)[C@@H](O)[C@@H](O)[C@@H]3O)[C@@H]21 | inactive |
| CC(C)NC(=O)N(C)C[C@H]1OCCCC[C@@H](C)Oc2ccc(NS(C)(=O)=O)cc2C(=O)N([C@@H](C)CO)C[C@H]1C | inactive |
| Cc1n[nH]c(C)c1N | inactive |
| C[C@@H]1CN([C@@H](C)CO)C(=O)c2cc(NS(=O)(=O)c3ccccc3)ccc2O[C@@H]1CN(C)Cc1ccc(Cl)c(Cl)c1 | active |
| COc1ccc(-c2cnc3c(c2)C(=O)N([C@H](C)CO)C[C@H](C)[C@@H](CN(C)C(=O)Cc2ccncc2)O3)cc1 | inactive |
| CO[C@H]1C[C@@H]2CC[C@@H](C)[C@@](O)(O2)C(=O)C(=O)N2CCCC[C@H]2C(=O)O[C@H]([C@H](C)C[C@@H]2CC[C@@H](OC(=O)C(C)(CO)CO)[C@H](OC)C2)CC(=O)[C@H](C)/C=C(\C)[C@@H](O)[C@@H](OC)C(=O)[C@H](C)C[C@H](C)/C=C/C=C/C=C/1C | inactive |
| C[C@H](CO)N1C[C@H](C)[C@@H](CN(C)C(=O)Nc2ccccc2)Oc2ccc(NC(=O)Nc3ccc(C(F)(F)F)cc3)cc2CC1=O | inactive |
| Cc1ccc(S(=O)(=O)Nc2cccc3c2O[C@@H](CN(C)C(=O)Nc2cccc4ccccc24)[C@@H](C)CN([C@@H](C)CO)C3=O)cc1 | inactive |
| C[C@@H]1CN([C@H](C)CO)C(=O)Cc2cc(NC(=O)c3ccncc3)ccc2O[C@@H]1CN(C)Cc1ccc(-c2ccccc2)cc1 | active |
| C[C@@H]1CN([C@@H](C)CO)S(=O)(=O)c2ccc(-c3cccc(C#N)c3)cc2O[C@H]1CN(C)C(=O)c1ccncc1 | inactive |
| C[C@H]1CN([C@@H](C)CO)C(=O)Cc2cc(NC(=O)c3ccncc3)ccc2O[C@@H]1CN(C)S(C)(=O)=O | inactive |
| CC(C)C#Cc1cnc2c(c1)C(=O)N([C@@H](C)CO)C[C@H](C)[C@H](CN(C)S(=O)(=O)c1cn(C)cn1)O2 | inactive |
| C[C@@H]1CN([C@@H](C)CO)C(=O)c2cccc(NC(=O)c3ccncc3)c2O[C@@H]1CN(C)Cc1ccc(-c2ccccc2)cc1 | inactive |
